According to the supplement of paper PMC11219838:
A number with no mark means an inactive call.

Columns and labels:
Settings in all cases: 60 µM; 5 days; temperature: 20 °C
Meloidogyne hapla J2 = experiment: proportion of mobile M. hapla J2 relative to DMSO control (fraction of DMSO control); higher = more viable, less nematicidal, active = 0.7 or less
Method in brief: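 Sealed 96-well plates, each well holding around 25 M. hapla J2 in distilled water with compound pinned to 60 µM final (0.6% v/v DMSO), were shaken at 200 rpm for 5 days at 20 °C. Then 2 µL of 1 M NaOH was added to each well. Microscope-scored mobility was normalised to the mean of DMSO-only wells from the same plate. Eight such wells were on each plate, and the two biological replicates were averaged.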

[1] = tested on: Caenorhabditis elegans dauer (daf-2(e1370)); experiment: proportion of mobile C. elegans dauer larvae relative to DMSO control (fraction of DMSO control); higher = more viable, less nematicidal, active = 0.63 or less; extreme values may be limits of the assay
Method in brief: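 The proportion of mobile worms, relative to DMSO wells, was scored by dissection microscope and averaged over two biological replicates. Worms were C. elegans dauers, about 20 per well in liquid NGM in 96-well plates, generated from synchronized larvae on MYOB plates with E. coli OP50 at 25 °C for 48 h. They were treated with compound pinned to 60 µM final (0.6% v/v DMSO) and kept in sealed plates shaken at 200 rpm for 5 days at 20 °C.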

Ditylenchus dipsaci = experiment: proportion of mobile D. dipsaci (mixed stage) relative to DMSO control (fraction of DMSO control); higher = more viable, less nematicidal, active = 0.86 or less; extreme values may be limits of the assay
Method in brief: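 Mobility, expressed relative to DMSO controls, is the mean of two biological replicates. The test organisms were D. dipsaci grown on pea plants in Gamborg B-5 agar and extracted into water by filter funnel, with about 20 added per well of a 96-well plate in distilled water. Compound was pinned to 60 µM final (0.6% v/v DMSO), plates were sealed and shaken at 200 rpm for 5 days at 20 °C, and mobile worms were scored under a microscope once 2 µL 1 M NaOH had been added.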

| Structure (SMILES) | proportion of mobile M. hapla J2 (Meloidogyne hapla J2) | proportion of mobile C. elegans dauer larvae [1] | proportion of mobile D. dipsaci (Ditylenchus dipsaci) |
| --- | --- | --- | --- |
| O=C(CSc1nnc(-c2cccc(Br)c2)o1)N1CCCCC1 | 0.915 | 1 | 1 |
| CC(C)CCC(=O)Nc1ccccc1-c1nc(-c2ccncc2)no1 | 0.977 | 1 | 1 |
| Fc1ccc(OCc2nc(-c3ccc(Cl)cc3)no2)cc1 | 1.1 | 1 | 1 |
| Cc1cc(OCc2nc(-c3ccccn3)no2)c(C)cc1Br | 0.711 | 1 | 1 |
| Brc1ccc(OCc2nc(-c3ccncc3)no2)cc1 | 0.995 | 1 | 1 |
| Brc1ccc(OCc2nc(-c3ccc4c(c3)OCO4)no2)cc1 | 0.943 | 1 | 1 |
| O=C(CSc1nnc(-c2ccccc2)o1)Nc1cc(C(F)(F)F)ccc1Cl | 1.04 | 1 | 1 |
| Cc1cccc(OCc2nc(-c3ccncc3)no2)c1C | 0.937 | 1 | 1 |
| Cc1ccc(-c2noc(COc3ccc(Br)cc3)n2)cc1 | 1 | 1 | 1 |
| Cc1ccc(C)c(-c2nc(-c3ccc(Cl)cc3)no2)c1 | 0.93 | 1 | 1 |
| CCc1ccc(OCc2nc(-c3ccc(C)cc3)no2)cc1 | 1.04 | 1 | 1 |
| COc1ccc(-c2noc(-c3ccc(C)c(Cl)c3)n2)cc1 | 0.986 | 1 | 1 |
| COc1cccc(-c2noc(COc3cccc(C)c3C)n2)c1 | 1.04 | 1 | 1 |
| CC1CC(C)CN(C(=O)CSc2nnc(-c3ccccc3)o2)C1 (configuration not stated) | 1.02 | 1 | 1 |
| CCOc1nc(-c2ccc(C)cc2)ccc1-c1noc(CC)n1 | 0.667 (active) | 1 | 1 |
| CCOC(=O)c1c(NC(=O)CSc2nnc(-c3ccc(Cl)cc3)o2)sc(C)c1C | 1.09 | 1 | 1 |
| Cc1cccc(OCc2nc(-c3ccc(-n4cccc4)cc3)no2)c1 | 1.01 | 1 | 1 |
| COc1ccccc1-c1nnc(SCC(=O)OCc2ccccc2)o1 | 0.978 | 1 | 1 |
| c1ccc(-c2nc(C3CCCCC3)no2)cc1 | 0.956 | 1 | 1 |
| Cc1cccc(-c2nc(-c3ccc(Br)cc3)no2)c1 | 1.01 | 1 | 1 |
| Cc1cccc(-c2noc(-c3ccccc3Cl)n2)c1 | 0.894 | 1 | 1 |
| Clc1ccc(OCc2nc(-c3ccccc3)no2)c(Br)c1 | 1.02 | 1 | 1 |
| COc1nc(-c2ccc(Cl)cc2)ccc1-c1noc(-c2ccncc2)n1 | 0.921 | 1 | 1 |
| Cc1ccc(-c2noc(COc3cc(C)cc(C)c3)n2)cc1 | 1.02 | 1 | 1 |
| Cc1ccc(OCc2nc(-c3ccc(Cl)cc3)no2)c(C)c1 | 0.997 | 1 | 1 |

| Structure (SMILES) | proportion of mobile M. hapla J2 (Meloidogyne hapla J2) | proportion of mobile C. elegans dauer larvae [1] | proportion of mobile D. dipsaci (Ditylenchus dipsaci) |
| --- | --- | --- | --- |
| FC(F)(F)c1cccc(-c2noc(-c3ccc4c(c3)OCO4)n2)c1 | 1.06 | 1 | 1 |
| Cc1ccc(-c2nc(-c3ccccc3Br)no2)cc1 | 0.962 | 1 | 1 |
| Cc1ccc(-c2nnc(SCc3ccccc3C)o2)cc1 | 1.06 | 1 | 1 |
| CCCC(=O)Nc1ccccc1-c1nc(-c2ccncc2)no1 | 0.99 | 1 | 1 |
| COc1ccc(-c2noc(CSc3nc(C)cc(C)n3)n2)cc1 | 0.992 | 1 | 0.833 (active) |
| Cc1ccc(-c2nc(-c3ccccc3)no2)cc1C | 0.884 | 1 | 1 |
| Cc1ccc(OCc2nc(-c3ccccn3)no2)cc1C | 1.01 | 1 | 1 |
| CCOc1ccccc1NC(=O)CSc1nnc(-c2ccccc2)o1 | 0.977 | 1 | 1 |
| COc1ccccc1-c1nnc(SCc2ccc(C#N)cc2)o1 | 0.897 | 1 | 1 |
| Cc1ccc(C)c(-c2nc(-c3ccncc3)no2)c1 | 1.09 | 0.385 (active) | 1 |
| Cc1cc(OCc2nc(-c3cccnc3)no2)c(C)c(C)c1Br | 0.934 | 1 | 1 |
| c1ccc(COc2cccc(-c3nc(-c4ccccn4)no3)c2)cc1 | 1.03 | 1 | 1 |
| O=C(CSc1nnc(-c2cccc(Br)c2)o1)c1ccccc1 | 1.02 | 1 | 0.714 (active) |
| Cc1cc(Cl)ccc1OCc1nc(-c2cccnc2)no1 | 1 | 1 | 1 |
| O=C(CSc1nnc(-c2cccc(Br)c2)o1)NC1CCCCC1 | 0.778 | 1 | 1 |
| COc1cccc(-c2nnc(SCc3ccccc3C)o2)c1 | 1.01 | 1 | 1 |
| Cc1cc(OC(C)c2nc(-c3cccnc3)no2)ccc1Cl (configuration not stated) | 0.862 | 1 | 1 |
| Brc1ccccc1-c1nc(-c2ccc3c(c2)OCO3)no1 | 1.04 | 1 | 1 |
| CCN(CC)C(=O)CSc1nnc(-c2ccc(Br)cc2)o1 | 1.04 | 1 | 1 |
| Clc1ccc(OCc2nc(-c3ccc(Br)o3)no2)cc1 | 0.945 | 1 | 1 |
| Cc1ccccc1OCc1nc(-c2ccccc2)no1 | 0.821 | 1 | 1 |
| c1ccc(-c2noc(C3COc4ccccc4O3)n2)cc1 (configuration not stated) | 0.953 | 0.539 (active) | 1 |
| COc1ccc(-c2noc(COc3ccc(F)cc3)n2)cc1 | 0.891 | 1 | 1 |
| O=C(CSc1nnc(-c2cccc(Cl)c2)o1)Nc1nccs1 | 0.894 | 1 | 1 |
| CC(Oc1ccccc1)c1nc(-c2ccccn2)no1 (configuration not stated) | 0.937 | 1 | 1 |

| Structure (SMILES) | proportion of mobile M. hapla J2 (Meloidogyne hapla J2) | proportion of mobile C. elegans dauer larvae [1] | proportion of mobile D. dipsaci (Ditylenchus dipsaci) |
| --- | --- | --- | --- |
| CC(=O)Nc1ccc(-c2nnc(SCc3ccccc3)o2)cc1 | 0.954 | 1 | 1 |
| COc1ccc(-c2nnc(SCC(=O)Nc3ccccc3F)o2)cc1 | 1.04 | 1 | 1 |
| Cc1cc(OCc2nc(-c3ccncc3)no2)ccc1Br | 1.05 | 1 | 1 |
| CCOC(=O)c1ccc(NC(=O)c2ccccc2-c2nc(-c3cccc(C)c3)no2)cc1 | 0.777 | 1 | 1 |
| O=C(CSc1nnc(-c2ccco2)o1)Nc1cccc2ccccc12 | 0.956 | 1 | 1 |
| COc1ccc(OCc2nc(-c3ccccc3)no2)cc1 | 0.891 | 1 | 1 |
| COc1ccc(-c2noc(COc3ccc(Cl)cc3Cl)n2)cc1 | 0.874 | 1 | 1 |
| CC(C)(C)C(=O)CSc1nnc(-c2ccc(Cl)cc2Cl)o1 | 0.873 | 1 | 1 |
| CC(C)c1ccc(OCc2nc(-c3ccncc3)no2)c(Br)c1 | 0.82 | 1 | 1 |
| COc1ccc(CC(=O)Nc2ccc(-c3noc(-c4ccc(F)cc4)n3)cc2)cc1 | 0.978 | 1 | 1 |
| Clc1ccc(-c2noc(-c3ccccc3Cl)n2)cc1 | 0.927 | 1 | 1 |
| Clc1ccc(CSc2nnc(-c3ccccc3)o2)c(Cl)c1 | 1.03 | 1 | 1 |
| Cc1cc(Br)ccc1OCc1nc(-c2ccccn2)no1 | 0.973 | 1 | 1 |
| Cc1ccc(-c2noc(COc3cccc(C)c3)n2)cc1 | 0.972 | 1 | 1 |
| COc1ccc(-c2nc(C3CCCCC3)no2)cc1 | 0.896 | 1 | 1 |
| Cc1ccoc1-c1nnc(-c2ccco2)o1 | 0.949 | 1 | 0.833 (active) |
| CCOc1ccccc1-c1nc(-c2ccc(NC(=O)CCc3ccc(OC)cc3)cc2)no1 | 0.918 | 1 | 1 |
| COc1ccc(-c2noc(COc3ccc(Cl)cc3)n2)cc1 | 1.04 | 1 | 1 |
| COc1ccccc1-c1nnc(SCC(=O)Nc2nc(C)cs2)o1 | 0.91 | 1 | 1 |
| COc1ccc(-c2nc(-c3ccc(C(F)(F)F)cc3)no2)cc1 | 0.966 | 1 | 1 |
| O=C(CSc1nnc(-c2ccccc2)o1)Nc1cccc(Br)c1 | 1.05 | 1 | 1 |
| Cc1cc(Cl)ccc1OCc1nc(-c2ccccc2)no1 | 1.02 | 1 | 1 |
| O=C(CSc1nnc(-c2ccccc2Cl)o1)NCc1ccccc1 | 1.04 | 1 | 1 |
| Fc1ccccc1-c1nc(-c2ccc(Cl)cc2)no1 | 0.956 | 1 | 1 |
